Test [1] has as its target Nuclear receptor coactivator 3 (Homo sapiens) (UniProt Q9Y6Q9). Description: NCOA3 GAL4-fusion reporter inhibition – cell-based, luminescence, quadruplicate, confirmation (AID 588792;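 active means mean inhibition over 43.08%, the solvent-only control mean plus 3 SD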;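 further: 0% = DMSO treated cells and 100% = gossypol at 36 µM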). The conditions noted are these: HEK293 GAL4-SRC3 luciferase reporter, at 3.6 µM, active compounds read high. (In a reporter assay the amount or activity of a reporter protein is the signal.)
Test [2] has as its system transactivating tegument protein VP16 (Human herpesvirus 1), Gal4-VP16 luciferase reporter. The experiment in a line: repression of VP16-driven luciferase reporter – cell-based, luminescence, high throughput, counter-screen for SRC3 inhibitor project (AID 588794; in the data active means inhibition above about 30%). The conditions noted are these: mammalian cells, at 3.6 µM, active compounds read high.
Test [3] addresses Nuclear receptor coactivator 1 (Homo sapiens) (UniProt Q15788). The experiment in a line: NCOA1 GAL4-fusion reporter inhibition – cell-based, luminescence, quadruplicate, confirmation (AID 588820;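 active means mean inhibition above 46.68%, the untreated control wells mean plus 3 SD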;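 further: 0% = DMSO wells and 100% = gossypol 36 µM treated wells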). As to conditions: HEK293 GAL4-SRC1 luciferase reporter, at 3.6 µM, active compounds read high.
The nature of test [4]: repression of VP16-driven luciferase reporter – cell-based, luminescence, high throughput, counter-screen for SRC1 inhibitor project (AID 588824). The conditions noted are these: cell-based VP16 transactivation luciferase luminescence; at 3.6 µM; active compounds read high.

A number with no mark means an inactive call. Activity calls are given as the source filed them. Unless noted, no stated cut-off is given here; in the data, active means inhibition above about 25%; inactive means the rest.

Sequence of Nuclear receptor coactivator 1 (Homo sapiens) (Q15788 whole entry, looked up, the tested form may be a part): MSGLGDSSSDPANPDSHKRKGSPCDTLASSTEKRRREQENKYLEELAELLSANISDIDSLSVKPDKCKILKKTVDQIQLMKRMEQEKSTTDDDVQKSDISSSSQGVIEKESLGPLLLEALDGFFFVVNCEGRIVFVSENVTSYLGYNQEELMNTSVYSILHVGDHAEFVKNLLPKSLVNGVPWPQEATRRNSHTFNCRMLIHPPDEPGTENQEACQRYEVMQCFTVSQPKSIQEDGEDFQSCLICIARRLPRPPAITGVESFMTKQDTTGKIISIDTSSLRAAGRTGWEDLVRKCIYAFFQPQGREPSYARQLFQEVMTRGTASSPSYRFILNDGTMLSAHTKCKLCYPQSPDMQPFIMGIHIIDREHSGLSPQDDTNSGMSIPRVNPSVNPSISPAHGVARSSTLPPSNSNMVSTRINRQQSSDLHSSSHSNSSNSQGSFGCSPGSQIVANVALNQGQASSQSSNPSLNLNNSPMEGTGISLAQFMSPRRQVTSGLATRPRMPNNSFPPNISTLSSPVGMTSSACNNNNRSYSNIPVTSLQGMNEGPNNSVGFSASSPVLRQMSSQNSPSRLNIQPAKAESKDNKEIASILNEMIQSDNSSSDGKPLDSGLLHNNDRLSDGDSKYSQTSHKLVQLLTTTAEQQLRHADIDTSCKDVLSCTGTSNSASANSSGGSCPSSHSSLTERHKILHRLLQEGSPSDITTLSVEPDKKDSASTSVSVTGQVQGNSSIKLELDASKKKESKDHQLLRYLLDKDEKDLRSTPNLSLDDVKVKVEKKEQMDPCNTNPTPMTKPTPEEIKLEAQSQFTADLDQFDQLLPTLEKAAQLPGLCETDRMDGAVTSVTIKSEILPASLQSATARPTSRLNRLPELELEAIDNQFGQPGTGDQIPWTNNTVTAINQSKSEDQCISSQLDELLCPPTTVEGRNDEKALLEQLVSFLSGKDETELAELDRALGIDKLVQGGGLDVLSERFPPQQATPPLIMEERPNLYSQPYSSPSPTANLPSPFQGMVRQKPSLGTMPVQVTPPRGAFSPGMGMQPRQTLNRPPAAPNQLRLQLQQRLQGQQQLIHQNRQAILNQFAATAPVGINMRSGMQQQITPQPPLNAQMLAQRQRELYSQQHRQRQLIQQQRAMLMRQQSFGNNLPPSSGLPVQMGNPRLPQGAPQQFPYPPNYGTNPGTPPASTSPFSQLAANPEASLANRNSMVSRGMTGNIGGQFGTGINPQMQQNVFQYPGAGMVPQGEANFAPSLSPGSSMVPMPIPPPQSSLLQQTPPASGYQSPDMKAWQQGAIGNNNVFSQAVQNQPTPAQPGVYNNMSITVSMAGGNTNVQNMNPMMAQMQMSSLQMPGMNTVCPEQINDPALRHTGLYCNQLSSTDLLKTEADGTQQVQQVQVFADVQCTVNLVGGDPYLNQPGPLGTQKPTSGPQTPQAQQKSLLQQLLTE
Sequence of Nuclear receptor coactivator 3 (Homo sapiens) (Q9Y6Q9 whole entry, looked up, the tested form may be a part): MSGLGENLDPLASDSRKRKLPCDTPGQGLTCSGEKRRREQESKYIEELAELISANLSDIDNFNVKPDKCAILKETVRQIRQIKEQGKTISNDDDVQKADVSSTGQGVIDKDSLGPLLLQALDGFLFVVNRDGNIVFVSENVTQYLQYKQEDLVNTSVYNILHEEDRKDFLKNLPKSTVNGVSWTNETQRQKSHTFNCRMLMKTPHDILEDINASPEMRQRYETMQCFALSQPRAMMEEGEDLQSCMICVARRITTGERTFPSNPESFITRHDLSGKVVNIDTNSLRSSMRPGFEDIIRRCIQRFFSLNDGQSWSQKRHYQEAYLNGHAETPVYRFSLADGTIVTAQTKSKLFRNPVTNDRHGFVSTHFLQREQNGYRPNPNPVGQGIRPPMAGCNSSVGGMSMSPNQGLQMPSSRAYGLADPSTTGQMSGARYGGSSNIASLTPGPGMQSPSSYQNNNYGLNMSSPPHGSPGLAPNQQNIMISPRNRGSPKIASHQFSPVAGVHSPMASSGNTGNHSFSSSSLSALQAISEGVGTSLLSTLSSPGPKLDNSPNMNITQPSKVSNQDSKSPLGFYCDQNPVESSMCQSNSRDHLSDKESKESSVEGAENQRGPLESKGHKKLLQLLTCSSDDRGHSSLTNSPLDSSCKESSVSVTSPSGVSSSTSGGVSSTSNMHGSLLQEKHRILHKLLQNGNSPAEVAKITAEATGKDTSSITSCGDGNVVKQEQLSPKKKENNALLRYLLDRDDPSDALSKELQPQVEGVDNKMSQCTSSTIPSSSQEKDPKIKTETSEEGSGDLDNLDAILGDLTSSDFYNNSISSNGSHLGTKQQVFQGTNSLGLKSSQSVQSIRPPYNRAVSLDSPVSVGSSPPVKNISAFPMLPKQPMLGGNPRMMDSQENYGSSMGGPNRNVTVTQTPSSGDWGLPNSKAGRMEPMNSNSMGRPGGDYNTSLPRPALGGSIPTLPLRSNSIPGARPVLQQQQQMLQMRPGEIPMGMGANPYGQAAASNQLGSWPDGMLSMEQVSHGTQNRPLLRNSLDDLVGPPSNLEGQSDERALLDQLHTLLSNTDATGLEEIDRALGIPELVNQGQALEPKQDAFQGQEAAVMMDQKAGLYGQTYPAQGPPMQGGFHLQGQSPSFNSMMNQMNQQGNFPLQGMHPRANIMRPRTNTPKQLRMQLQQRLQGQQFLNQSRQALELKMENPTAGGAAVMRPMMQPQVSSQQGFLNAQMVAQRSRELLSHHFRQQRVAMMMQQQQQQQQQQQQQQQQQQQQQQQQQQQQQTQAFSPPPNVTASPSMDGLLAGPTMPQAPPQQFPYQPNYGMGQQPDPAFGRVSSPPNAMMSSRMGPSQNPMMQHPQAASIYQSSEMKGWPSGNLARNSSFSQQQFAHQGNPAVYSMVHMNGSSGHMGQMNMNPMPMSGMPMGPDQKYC

For `Cc1nc(N)c(CC(Br)CBr)c(Cl)n1` (stereo unspecified), the inhibition in test [1] is 31.8%; in test [2] it was 35.4% (active); in test [3], 44.4%; in test [4] it was 28.9% (active).
Taken in the same sequence, the figures for `Clc1cncc(Cl)c1N/N=C/c1ccncc1` were 24.8%, 26.7%, 40.4% and 27.4% (active).
Taken in the same sequence, the figures for `CCn1nc(C)c(CNC(=O)c2cc(COc3ccc(F)cc3Cl)on2)c1C` were 12.7%, 28.5%, 8.35% and 20%.
Regarding `O=C(NCc1ccccc1)c1csc(-c2cccnc2)n1`, the inhibition in test [1] is 54.8% (active); in test [2], 30.8% (active); in test [3] it was 42.7%; in test [4] it was 37% (active).
In the same order, the values of `CN(C)c1ccc(Nc2ncnc3ccc(Br)cc23)cc1` are 47.3% (active), 30.8% (active), 40.8% and 20.2%.
Turning to `N=c1c2c(-c3ccccc3)c(-c3ccccc3)n(Cc3ccco3)c2ncn1CCCO`, the inhibition in test [1] is 26.8%; in test [2], 52.6% (active); in test [3], 36.9%; in test [4] it was 51.3% (active).
In the same order, the values of `CCN(CC)c1ccc(/C=N/NC(=O)CCC(=O)NCc2ccccc2)c(O)c1` are 22.7%, 21.6%, 12.5% and 28.9% (active).
Taken in the same sequence, the figures for `CCN(CC)c1ncnc2ccc(Br)cc12` were 48.3% (active), 31.9% (active), 45.9% and 36% (active).
Taken in the same sequence, the figures for `Cc1ccc(C2NC(=O)CCC2[N+](=O)[O-])cc1` (stereo unspecified) were -3.62%, -1.77%, -9.25% and -3.26%.
Consider `COc1cc(/C=C/C(=O)Nc2ccc(OC)c(S(=O)(=O)N3CCOCC3)c2)ccc1OCC#N`, for which the inhibition in test [1] is 12.1%; in test [2] it was 32.6% (active); in test [3], 19.1%; in test [4], 40.3% (active).
In the same order, the values of `CCCCNc1nc2c(c(=O)n(C)c(=O)n2C)n1Cc1cccc(OC)c1` are 11.7%, 25.3%, 16.8% and 26.6% (active).
For `Cc1cc(=O)[nH]c(Nc2cccc(Br)c2)n1`, the inhibition in test [1] is 22.7%; in test [2], 23.7%; in test [3], 34.2%; in test [4] it was 24.4%.
Consider `Cn1c(=O)c2c(nc(NCc3ccco3)n2C/C=C/c2ccccc2)n(C)c1=O`, for which the inhibition in test [1] was 36.4%; in test [2], 44% (active); in test [3], 18.6%; in test [4] it was 39.9% (active).
Taken in the same sequence, the figures for `CCC(=O)c1ccc(Oc2nc3c(c(=O)n(C)c(=O)n3C)n2CC)cc1` were 26.3%, 19.6%, 29.4% and 20.9%.

Usually inhibition stands for the change of the read-out against control, counted positive when it falls.

Values taken from PubChem BioAssay.
